SMILES strings stand for the structures. Records with an inconclusive call do not appear. Unmarked numbers belong to inactive results. Activity calls are given as the source filed them. Calls come from the whole dose curve; as a rule, active = well fitted inhibition curve with a large enough effect; inconclusive = small, poorly fitted or top-dose-only effect; inactive = flat fitted curve, though single readings scatter.
% is set by controls: 0 for no effect and ±100 for the full control effect.

A short description of the assay: Primary qHTS for inhibitors of nuclear receptor binding SET domain protein 2 (NSD2) in an isogenic RCH-ACV NSD2 p.E1099K mutant (9B) (AID 1645876). Note: nearly all actives have a fitted effect of over 70% in size. Conditions: RCH-ACV (leukaemia line) NSD2 E1099K (9B) viability, CellTiter-Glo, 72 h; series mostly up to 44.9 µM; activity change, negative = viability loss: at the top concentration. (In general: In qHTS, concentration-response curves come from the screen itself.)
Regarding `C/C(=C\C1CCC(C)C2CCC3(C)OC123)C(=O)O` (stereo unspecified), the “activity change, negative = viability loss” value is 2.16%. Regarding `C=CC(C)(O)CC/C=C(\C)C(=O)O[C@@H]1[C@@H](O)[C@H](OC(C)(C=C)CC/C=C(\C)C(=O)O[C@@H]2O[C@H](CO)[C@@H](O)[C@H](O)[C@H]2O)O[C@H](CO)[C@H]1OC(=O)/C(C)=C/CCC(C)(O)C=C` (stereo partly specified), the activity change, negative = viability loss was -6.17% [at 9.23 µM].

With `O=C(/C=C/c1ccccc1)OC[C@H]1O[C@@H](OC(=O)c2cc(O)c(O)c(O)c2)[C@H](O)[C@@H](O)[C@@H]1O`, the “activity change, negative = viability loss” value is -1.47% [at 17.3 µM].

In the case of `Cc1c(O)cc2c(c1O)COC1(O)CCCOC21` (stereo unspecified), the “activity change, negative = viability loss” value was 2.89%.

Turning to `CC1CC2(O)OC(=O)C3=C2C(CCC3)[C@@]12C[C@@H](c1ccoc1)OC2=O` (stereo partly specified), the “activity change, negative = viability loss” value is -15.1%. Regarding `CC(C/C=C/C(C)(C)O)C1CCC(C)(O)C(O)C1` (stereo unspecified), the “activity change, negative = viability loss” value was 3.5%. Take `COc1c(C)c(OCC(O)C(C)(C)O)cc2c1CNC2=O` (stereo unspecified): the “activity change, negative = viability loss” value is -10.5%.

For the compound `C/C=C1\[C@H](O[C@@H]2O[C@H](CO)[C@@H](O)[C@H](O)[C@H]2O)OC=C(C(=O)OCCc2ccc(O)cc2)[C@H]1CC(=O)OCCc1ccc(O)cc1`, the “activity change, negative = viability loss” value was -26.3% [at 17.3 µM]. `C=C1C(O)CCC2(C)CC3(OC)OC(=O)C(C)=C3CC12` (stereo unspecified): the “activity change, negative = viability loss” value was -2.05%. Consider `COc1cc(/C=C/C(=O)O[C@@H]2C[C@](O)(C(=O)O)C[C@@H](O)[C@H]2O)ccc1O`, for which the compound was called inactive. As for `C/C(CO)=C1/CCC23COC(C2)C(O)(C(=O)O)CCC13` (stereo unspecified), the “activity change, negative = viability loss” value is -15.1%. On the same count and under the same terms, the same measure for `CC1(C)C2CC[C@]3(C)C(C(=O)C=C4[C@H]5C[C@@](C)(C(=O)O)CC[C@]5(C)CC[C@]43C)[C@@]2(C)CC[C@@H]1O` (stereo partly specified): -3.77% [at 17.3 µM]; for `C=C1CCC[C@]2(C)CC[C@@](O)(C(=C)C(=O)O)C[C@@H]12`: -12.5%. Same read-out and setting: as for `C=C[C@H]1[C@H](O[C@@H]2O[C@H](CO)[C@@H](O)[C@H](OC(=O)/C=C/c3ccc(O)c(OC)c3)[C@H]2O)OC=C2C(=O)OCC[C@]21O`, the figure is 3.07% [at 17.3 µM]. With `CC(C)=CCC[C@](C)(O[C@@H]1O[C@H](CO[C@@H]2OC[C@H](O)[C@H](O)[C@H]2O)[C@@H](O)[C@H](O)[C@H]1O)[C@H]1CC[C@]2(C)[C@@H]1[C@H](O)C[C@@H]1[C@@]3(C)CC[C@H](O[C@@H]4O[C@H](CO)[C@@H](O)[C@H](O)[C@H]4O[C@@H]4O[C@H](CO)[C@@H](O)[C@H](O)[C@H]4O)C(C)(C)[C@@H]3CC[C@]12C`, the “outcome” value is “inactive [at 17.3 µM]”. As to `C[C@]1(OC(=O)/C=C\c2ccc(O)cc2)C[C@@H](O)[C@]2(O)C=CO[C@@H](O[C@@H]3O[C@H](CO)[C@@H](O)[C@H](O)[C@H]3O)C12` (stereo partly specified), the “activity change, negative = viability loss” value was -8.02% [at 17.3 µM].

In the case of `C=C1CCC2C(C)(C)CC(O)CC2(C)C1CCC(C)CCOC(=O)CCC(=O)O` (stereo unspecified), the “activity change, negative = viability loss” value was -22.4% [at 17.3 µM]. As to `O=C(O)CCc1cc2ccoc2cc1O[C@@H]1O[C@H](CO)[C@@H](O)[C@H](O)[C@H]1O`, the “activity change, negative = viability loss” value was 3.81%.

Take `COC(=O)C1C(O)CCC2CN3CCc4c([nH]c5ccccc45)C3CC21` (stereo unspecified): the “activity change, negative = viability loss” value is -6.46%.

Regarding `CCc1nnc(NS(=O)(=O)c2ccc(NC(=S)NC(=O)/C=C/c3ccc(F)cc3)cc2)s1`, the outcome was inactive.

In the case of `COC(=O)C1=COC(OC2OC(CO)C(O)C(O)C2O)C2C(COC(=O)/C=C/c3ccc(O)cc3)C(O)C(O)C12` (stereo unspecified), the “activity change, negative = viability loss” value was -3.19% [at 17.3 µM]. On the same count and under the same terms, the same measure for `O=C(O)CCc1ccc(NCc2cccc3c2CCCN3CCOc2ccccc2)cc1F`: -11.3%; for `O=C(O)CC1(O)C(=O)Nc2ccccc21` (stereo unspecified): 1.87% [at 91.9 µM]. Same read-out and setting: the same measure for `C/C(=C\CCC1(C)C2CC3C(C2)C31C)C(=O)O` (stereo unspecified): -1.9%. Still for that read-out and setting: as for `C=CC(C)(O)CC/C=C(\C)COC1O[C@H](CO)[C@@H](O)[C@H](O)[C@H]1O` (stereo partly specified), the figure is -23.8%; as for `C=C[C@H]1[C@H](O[C@@H]2O[C@H](CO)[C@@H](O)[C@H](O)[C@H]2O)OC=C(C(=O)OC)[C@H]1CCO`, 0.0548%; as for `C=C1CC[C@@H]2[C@@](C)(CO[C@@H]3O[C@H](CO)[C@@H](O)[C@H](O)[C@H]3O)[C@H](O)CC[C@@]2(C)[C@@H]1CC/C(C)=C/CO[C@@H]1O[C@H](CO)[C@@H](O)[C@H](O)[C@H]1O`, -15.8% [at 17.3 µM]. For `COc1c(-c2ccc(O)cc2)cc(OC)c2c1oc1cc(O)c(OC3OC(CO)C(O)C3O)cc12` (stereo unspecified), the “activity change, negative = viability loss” value was -11.9% [at 17.3 µM].

For `C=C1CC2C3(C)C=CC(=O)OC(C)(C)C3CC(OC(C)=O)C2(C)C2C(=O)OC(C)C(=O)C12C` (stereo unspecified), the “activity change, negative = viability loss” value was 1.31% [at 17.3 µM]. On the same count and under the same terms, the same measure for `N=C(N)c1ccc2nc(-c3cc(CC(=O)NC(CC(=O)O)C(=O)O)cc(-c4cc(S(N)(=O)=O)ccc4O)c3O)[nH]c2c1` (stereo unspecified): 3.03%.

For the compound `CC/C=C\[C@H](O)[C@H](O)C1=C(C)C(=O)[C@]2(O1)C(=O)N[C@@](O)(C(=O)c1ccccc1)[C@@H]2O`, the “activity change, negative = viability loss” value is -1.17% [at 17.3 µM].

The values above are taken from PubChem BioAssay (NCATS).
